# From PubChem
# In the library only some 3.4% were active in any assay of this set; here they are far more common.
# FBW7 activator = activators of human E3 ligase FBW7; AID 1259310; AlphaScreen FBW7–phospho-cyclin E peptide binding, activator screen; Q969H0; 0.13% of 650,000 active; normalized activity (activation), % at 26.1 µM; in the data active = normalized activity above about 1.9%;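 note: purified mutant Fbw7 with reduced substrate affinity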
# GPR151 ag = activates the human receptor GPR151; 1% of 650,000 active; PathHunter beta-arrestin GPR151 cells, luminescence; activation, % at 11.2 µM; in the data active = activation above about 4.9%;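 note: 0% = median of compound wells and 100% = cells with positive control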
# Target sequence (Q8TDV0 whole entry, looked up): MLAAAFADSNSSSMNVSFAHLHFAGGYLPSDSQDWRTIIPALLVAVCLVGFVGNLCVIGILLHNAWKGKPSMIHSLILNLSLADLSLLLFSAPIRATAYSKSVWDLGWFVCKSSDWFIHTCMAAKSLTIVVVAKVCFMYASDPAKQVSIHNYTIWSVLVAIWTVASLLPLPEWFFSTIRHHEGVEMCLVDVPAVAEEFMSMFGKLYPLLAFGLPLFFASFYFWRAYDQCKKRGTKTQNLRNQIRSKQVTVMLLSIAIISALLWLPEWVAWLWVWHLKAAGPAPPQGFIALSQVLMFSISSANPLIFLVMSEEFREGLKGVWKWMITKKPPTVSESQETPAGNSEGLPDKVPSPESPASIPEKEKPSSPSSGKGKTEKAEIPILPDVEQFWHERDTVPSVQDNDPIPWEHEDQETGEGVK
# MITF primary = human MITF inhibition, primary screen; 0.91% of 650,000 active; inhibition, % at 2.6 µM; AID 1259374; AlphaScreen MITF homodimerization, bead proximity signal; in the data active = inhibition above about 50%;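 note: 0% = vehicle wells with protein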
# TEAD-YAP block = TEAD-YAP interaction inhibition; HEK-TIYL cells, TEAD-Gal4/YAP UAS-luciferase luminescence; inhibition, % at 9.12 µM; 1.4% of 640,000 active; AID 1259422; in the data active = inhibition above about 32%;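 note: 0% = median of test compound wells and 100% = reference inhibitor wells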
# * hit, by the source's call; . = no result shown.
SMILES,FBW7 activator,GPR151 ag,MITF primary,TEAD-YAP block
Cc1ccc(-n2ncc3c(N4CCCC4)ncnc32)cc1,0,-2,-9,48*
CCC(C(=O)NCc1ccccn1)n1ncn2c(cc3occc32)c1=O (stereo not drawn),0,2,24,-2
CN(C)c1ccc2nc3c(nc2c1)C(=O)c1ccccc1C3=O,0,-2,-8,-20
CC(=C/c1ccccc1)/C=N/n1c(-c2ccncc2)n[nH]c1=S,0,1,2,39*
O=c1oc2ccccc2cc1-c1cn2ccccc2n1,0,-11,1,75*
Cc1cc(C)cc(NC(=O)CN2C(=O)CC(c3ccccc3)S(=O)(=O)c3ccccc32)c1 (stereo not drawn),0,0,16,3
COc1ccc(CCNc2nc(-c3ccc(OC)nc3)ncc2C)cc1,0,-2,4,41*
Brc1ccc2c(c1)c1nc3ccccc3nc1n2CCc1ccccc1,0,-1,-4,-3
COc1cccc(-n2c(SCC(=O)Nc3ccccc3OC)nnc2-c2cccnc2)c1,0,0,-7,-4
C=CCN=C1NN=C(c2cc(C)n(CCOC)c2C)CS1,0,-7,5,95*
Oc1ccc(/C=N/NC(=S)Nc2cccnc2)c(O)c1,-1,0,119*,4
COc1ccc2nc(Cl)c(C3CC(c4ccc(Cl)cc4)=NN3C(=O)CCCC(=O)O)cc2c1 (stereo not drawn),0,0,7,-3
COc1ccc(NC(=O)CSc2nnc(C(C)NC(=O)c3cccc(C)c3)n2C)cc1 (stereo not drawn),0,0,12,13
CC(C)N(CCNc1nc(Nc2ccc(-n3ccnc3)cc2)nc2c1ncn2C(C)C)C(C)C,1,-1,5,60*
COc1ccccc1-c1nnc2sc(-c3cc(OC)c(OC)c(OC)c3)nn12,0,-1,5,2
COc1ccc(NC(=O)c2cc3ccc(O)cc3oc2=Nc2ccc(C(=O)O)cc2)cc1,0,-4,6,36*
Fc1ccc(-c2cc(NCCCN3CCOCC3)nc(-c3cccnc3)n2)cc1,0,0,9,6
Cc1cc(C(=O)Nc2nc(-c3ccccc3)cs2)ccc1[N+](=O)[O-],0,1,17,-3
Cc1[nH]c(-c2ccc(F)cc2)cc1C(=O)N1CCCC1,0,5,2,-6
Cc1[nH]n(-c2ccccc2)c(=O)c1/C=N/NC(C)(C)C,-1,-1,-17,0
CCc1ccc(NC(=O)c2ccc(F)c(S(=O)(=O)N(CC)Cc3ccccc3)c2)cc1,0,0,-5,-2
COCCn1c(SCC#N)nnc1-c1cnccn1,0,1,-3,1
CCN(CC)c1ncnc2sc(C(=O)NC(C)C)c(C)c12,0,1,14,1
CCOC(=O)C1=C(C)NC(SC)=C(C#N)C1c1ccccc1 (stereo not drawn),0,-1,5,47*
COc1ccc(N2C(=O)NC(=O)/C(=C/c3ccc(I)o3)C2=O)cc1,0,0,69*,0
SMILES,FBW7 activator,GPR151 ag,MITF primary,TEAD-YAP block
CCCCc1ccc(-c2nc(Nc3cc(Oc4ccccc4)cc([N+](=O)[O-])c3)c3ccccc3n2)cc1,0,4,-12,50*
Cc1cnc(Nc2ccccc2)nc1NCc1cccc(C(F)(F)F)c1,0,2,6,50*
C/C(=N\NC(=O)c1nnn(-c2nonc2N)c1-c1ccccc1)c1ccccc1O,0,-1,22,44*
C=CCOC(=O)c1[nH]c2c(c1C)C(=O)CC(c1cc(OC)ccc1OC)C2 (stereo not drawn),0,0,-4,42*
Cc1ccc(N=Cc2sc3ccccc3c2O)cc1C,0,-1,-4,74*
Cc1cc(C)cc(NC(=O)CSc2n[nH]c(N)n2)c1,0,0,11,7
COc1ccc(CCNc2nc(Nc3nccc4ccccc34)nc3c2ncn3C2CCCCC2)cc1,0,-1,4,33*
CNC(=O)c1ccccc1Nc1cc(NC(=O)Cc2ccc(OC)cc2)ncc1C(F)(F)F,0,2,4,84*
O=C(Nc1ccc2c(c1)CN(C(=O)c1csnn1)CC2)c1ccc(C(F)(F)F)cc1,0,-1,-3,33*
COc1ccccc1C(=O)Nc1cccc(N2CCC(NCCc3ccco3)CC2)c1,0,0,3,44*
COc1ccc(S(=O)(=O)Nc2ccc(-c3nc4cccnc4s3)cc2C)cc1,1,0,8,-8
